Compound activity: PubChem, several laboratories
Compounds with a hit are over-represented: about 4.9% of the library has one in this group of screens.
tim10-1 inh: growth inhibitors of tim10-1 mutant yeast; 330,000 tested, 2.2% active; S. cerevisiae tim10-1 ts strain growth, BacTiter-Glo, 24 h; inhibition, % at 20 µM; AID 463190;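 active = inhibition of at least 40%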;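 also: mutant grown at 25 °C; 0% = DMSO wells with yeast and 100% = wells holding no yeast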
NALP1 inh: NALP1 inhibition; S. cerevisiae NALP1/ASC/caspase-1 growth, X-gal OD620, 72 h; inhibition, % at 10 µM; 280,000 tested, 0.61% active; AID 2071; in the data active = inhibition mostly above about 24%, no sharp cut-off; inactive = mostly below about 32%
NLRP3 yeast inh: inhibitors of NALP3 inflammasome in yeast | Yeast reconstituted NLRP3/ASC/caspase-1, beta-gal luminescence, 24 h | 330,000 tested, 0.39% active | inhibition, % at 10 µM | AID 2825;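 active = inhibition of 50% or more; inactive = inhibition below 50%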;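 also: plate controls were induced DMSO wells for no effect and uninduced yeast grown without galactose for full effect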
tim23-1 inh: tim23-1 yeast growth inhibition; S. cerevisiae tim23-1 growth, BacTiter-Glo luminescence, 24 h; inhibition, % at 20 µM; 330,000 tested, 1.3% active; AID 463212;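 active = growth inhibition of the mutant yeast at or above 50%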;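 also: temperature-sensitive mutant grown at 25 °C; plate controls were DMSO-treated mutant yeast for no effect and medium wells lacking yeast for full effect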
TIM10 inh: inhibits growth of TIM10 yeast strain | AID 463195 | S. cerevisiae TIM10 strain growth, BacTiter-Glo luminescence, 24 h | inhibition, % at 10 µM | 330,000 tested, 1.4% active;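 active = inhibition of 40% or more at the single tested concentration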;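 also: wild-type TIM10 isogenic control strain grown at permissive 25 °C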
SKKanGAS inh: inhibitors of SKKanGAS S. pyogenes growth in kanamycin (SK-promoter or general growth effect). BacTiter-Glo, 6 h. 300,000 tested, 1.3% active. inhibition, % at 7.5 µM;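 active = mean replicate score, as percent of positive control median, at least 50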;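 also: strain carries kanamycin resistance gene driven by streptokinase promoter and grows in 40 µg/ml kanamycin; loss of luminescence reflects streptokinase promoter inhibition or plain growth inhibition; 0% = median of DMSO wells and 100% = positive control at its reference dose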
tim10-1 confirm: tim10-1 yeast growth inhibition, confirmed | inhibition, % at 20 µM | shares compounds with tim10-1 inh | 7,400 tested, 56% active | S. cerevisiae tim10-1 ts strain growth, BacTiter-Glo, 24 h | AID 463213;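 active = inhibition of yeast growth at or above a set limit in either of two repeat tests at 20 µM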;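 also: tim10-1 mutant grown at permissive 25 °C to find synthetic lethal compounds; 0% = DMSO yeast wells and 100% = medium wells without yeast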
tim10 confirm: confirmation of TIM10 yeast growth inhibitors. shares compounds with TIM10 inh. S. cerevisiae tim10 strain growth, BacTiter-Glo luminescence, 24 h. inhibition, % at 10 µM. 4,600 tested, 63% active. AID 463215;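 active = inhibition of yeast growth at or above a set limit in either of two replicates at 10 µM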;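 also: this counterscreen used the strain with wild-type TIM10; 0% = yeast with DMSO and 100% = medium wells lacking yeast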
* = called active by the depositor.

CC(C)(C)C1=CC(=O)C(=O)C(C(C)(C)C)=C1 was read as tim10-1 inh 47*, NALP1 inh 51*, NLRP3 yeast inh -8, tim23-1 inh 24, TIM10 inh 40*, SKKanGAS inh -4, tim10-1 confirm 39* and tim10 confirm 26.
For O=C(Cc1ccccc1F)OCN1C(=O)c2ccccc2C1=O the results were tim10-1 inh 30, NALP1 inh -6, NLRP3 yeast inh 12, tim23-1 inh 19, TIM10 inh 10 and SKKanGAS inh 1.
For CC1(C)CC2CC(C)(CN2C(=S)NC(=O)c2ccccc2Cl)C1 (stereo not given) the results were tim10-1 inh 41*, NALP1 inh 37, NLRP3 yeast inh 50, tim23-1 inh 48, TIM10 inh 42*, SKKanGAS inh 5, tim10-1 confirm 32* and tim10 confirm 10.
`COc1ccc(C(=O)NC2CCCN(Cc3ccc(Cl)cc3)C2)c(OC)c1` (stereo not given) gave tim10-1 inh 17, NALP1 inh 16, NLRP3 yeast inh 42, tim23-1 inh 35, TIM10 inh 3 and SKKanGAS inh 3.
Screening NNc1nc2sc3c(c2c(=O)n1-c1ccccc1)CCCC3 returned tim10-1 inh 49*, NALP1 inh 2, NLRP3 yeast inh 15, tim23-1 inh -13, TIM10 inh 57*, SKKanGAS inh 17, tim10-1 confirm 39* and tim10 confirm 67*.
For O=C(NC(=S)N1CCN(c2ccc(O)cc2)CC1)c1cccs1 the results were tim10-1 inh 16, NALP1 inh -14, NLRP3 yeast inh 7, tim23-1 inh 0, TIM10 inh 12 and SKKanGAS inh -13.
`COc1ccc(OC)c(NC(=O)COC(=O)CC2CCCCC2)c1` gave tim10-1 inh -11, NLRP3 yeast inh 17, tim23-1 inh 21 and TIM10 inh -5.
O=C(NC12CC3CC(CC(C3)C1)C2)c1ccccc1O was read as tim10-1 inh 50*, NALP1 inh 14, NLRP3 yeast inh -5, tim23-1 inh 32, TIM10 inh 49*, SKKanGAS inh 2, tim10-1 confirm 51* and tim10 confirm 48*.
For Cc1cccc(Cc2c(C)nc3c(C(=O)NCc4ccco4)cnn3c2C)c1 the results were tim10-1 inh 41*, NALP1 inh -2, NLRP3 yeast inh 9, tim23-1 inh 44, TIM10 inh 48*, SKKanGAS inh 2, tim10-1 confirm 42* and tim10 confirm 40*.
For CCOC(=O)C1=NN(c2ccccc2C)C2=NC(C)=C(C(=O)OC)C(c3cccs3)N12 (stereo not given) the results were tim10-1 inh 41*, NALP1 inh 2, NLRP3 yeast inh 4, tim23-1 inh 37, TIM10 inh 42*, SKKanGAS inh 0, tim10-1 confirm 18 and tim10 confirm 20.
For Cn1c(N2CCOCC2)nc2c1c(=O)n(Cc1ccc(Cl)cc1)c(=O)n2C the results were tim10-1 inh -41, NLRP3 yeast inh 28, tim23-1 inh 22, TIM10 inh -26 and SKKanGAS inh 13.
For CN1C(=O)C(O)(CC(=O)c2cccc(-n3cccc3)c2)c2ccccc21 (stereo not given) the results were tim10-1 inh 51*, NALP1 inh 1, NLRP3 yeast inh -6, tim23-1 inh 30, TIM10 inh 46*, SKKanGAS inh 4, tim10-1 confirm 38* and tim10 confirm 29.
O=C(/C=C/c1ccccc1[N+](=O)[O-])c1ccc(F)cc1 was read as tim10-1 inh 47*, NALP1 inh 4, NLRP3 yeast inh 0, tim23-1 inh 45, TIM10 inh 43*, SKKanGAS inh -2, tim10-1 confirm 44* and tim10 confirm 26.
`O=c1ccc2cc(S(=O)(=O)N3CCN(c4cc(Cl)ccc4Cl)CC3)ccc2o1` gave tim10-1 inh 42*, NALP1 inh 7, NLRP3 yeast inh 5, tim23-1 inh 25, TIM10 inh 42*, SKKanGAS inh 1, tim10-1 confirm 24 and tim10 confirm 39*.
Screening Cc1oc2c(c1C(=O)O)C(=O)c1ccccc1C2=O returned tim10-1 inh 5, NALP1 inh 6, NLRP3 yeast inh 3, tim23-1 inh 15, TIM10 inh 13 and SKKanGAS inh 23.
For COc1cc(C2=NOC(C(=O)N3CCN(c4ccc(F)cc4)CC3)C2)cc(OC)c1OC (stereo not given) the results were tim10-1 inh 41*, NALP1 inh -19, NLRP3 yeast inh 12, tim23-1 inh 41, TIM10 inh 46*, SKKanGAS inh 0, tim10-1 confirm 40* and tim10 confirm 40*.
For Cc1cccc(/C=C2\Sc3ccc(C(=O)N4CCCCC4)cc3N(C)C2=O)c1 the results were tim10-1 inh 45*, NALP1 inh 20, NLRP3 yeast inh 13, tim23-1 inh 33, TIM10 inh 0, SKKanGAS inh 2 and tim10-1 confirm -2.
COc1ccc2c(C)nc(Nc3nc(C)c(C)c(=O)[nH]3)nc2c1 was read as tim10-1 inh 71*, NALP1 inh 6, NLRP3 yeast inh 13, tim23-1 inh 49, TIM10 inh 66*, SKKanGAS inh 31, tim10-1 confirm 61* and tim10 confirm 50*.
Screening S=C(Nc1ccccn1)NC1CCCCC1 returned tim10-1 inh 40, NALP1 inh 33, NLRP3 yeast inh 17, tim23-1 inh 37, TIM10 inh 9, SKKanGAS inh 38 and tim10-1 confirm 6.
`CCOC(=O)c1c2ccccc2[n+]([O-])n1[C@@H](C)C(N)=O` gave tim10-1 inh -2, NLRP3 yeast inh 1, tim23-1 inh -6, TIM10 inh -4 and SKKanGAS inh -5.
Screening COc1ccccc1/C=C/C(=O)c1ccc(NC(C)=O)cc1 returned tim10-1 inh 43*, NALP1 inh 33, NLRP3 yeast inh 2, tim23-1 inh 33, TIM10 inh 44*, SKKanGAS inh -10, tim10-1 confirm 24 and tim10 confirm -3.
Screening O=C(NCc1ccco1)c1csc(Nc2ccccc2Cl)n1 returned tim10-1 inh 52*, NALP1 inh 38, NLRP3 yeast inh 4, tim23-1 inh 39, TIM10 inh 42*, SKKanGAS inh -4, tim10-1 confirm 43* and tim10 confirm 30*.
Screening Cc1nc2ccccc2c(=O)n1/N=C/c1ccccc1O returned tim10-1 inh -8, NALP1 inh -14, NLRP3 yeast inh 10, tim23-1 inh 26, TIM10 inh 20 and SKKanGAS inh 12.
